From ChEMBL document CHEMBL4513216, “Probing the Open Global Health Chemical Diversity Library for Multistage-Active Starting Points for Next-Generation Antimalarials” (ACS Infect Dis, 2020)
The campaign covered roughly 68,000 compounds. About 2,700 (4%) showed an effect of 50% or more. The sample holds strong results, similar compounds and a random draw of the others, so the mix is not that of the screen.

Each compound was assayed on Plasmodium berghei (assay: Screen against P. berghei liver stage (PbLuc), transformed with Luciferase, at 2uM). Settings: tested at 2 uM.
Assay type: functional, HepG2
Cc1nnc(NC(=O)CN2CCCC2c2noc(C3CC3)n2)s1 (stereo unspecified) was tested, and the INHIBITION was -32.11%. With Cn1cc(CN2C[C@@H]3COC[C@]3(CNC(=O)c3ccccc3)C2)cn1 the INHIBITION was 23.43%. Work on CN1CCN(C(=O)C2CCN(c3cccnn3)CC2)CC1 yielded an INHIBITION of 54.49%. Cc1ccc(CNCc2nnc3n2CCCC3C(F)(F)F)s1 (stereo unspecified) was tested, and the INHIBITION was -73.29%. For Cc1cc(C(=O)N2CCc3c(CN(C)C)nn(C)c3C2)[nH]n1, the INHIBITION was 28.2%. Work on CC(NCc1ccc(F)cc1)c1ccc2[nH]c(=O)[nH]c2c1 (stereo unspecified) yielded an INHIBITION of -32.84%. With CCc1ncc(C(=O)N2CCN(c3cnn(C)c(=O)c3)CC2)cn1 the INHIBITION was 24.36%. Compound NC(=O)CSCC(=O)NCC1CCCC1 has an INHIBITION of 60.79%. In the case of NC(=O)NCC(=O)N1CCCC(c2nccn2Cc2ccncc2)C1 (stereo unspecified), the INHIBITION is reported as 16.1%. For Cc1cccc(NC(=O)c2[nH]nc(C(C)C)c2Br)n1, the INHIBITION was 80.46%. COc1ccc(C(=O)N(Cc2cnn(C)c2)C(C)C)cc1OC(F)F gave an INHIBITION of 60.09%. Compound COC(=O)[C@H]1CN(C(C)=O)CCN1C(C)=O has an INHIBITION of 56.21%. Compound COc1ccc(C(=O)NCCN2CCC(c3cccs3)CC2)cc1OC has an INHIBITION of 66.04%. For CCNC(=O)N1CCc2ccc(NC(=O)C(C)c3ccsc3)cc21 (stereo unspecified), the INHIBITION was -44.17%. O=C(CN1CCN(c2ccnc3c(F)ccc(F)c23)CC1)N1CCCC1 gave an INHIBITION of 3.01%. CC(C)(O)CN1CCN(C(=O)c2cccn2Cc2ccccc2)CC1 was tested, and the INHIBITION was -36.56%. CCc1noc(C(C)Sc2nnc(C3CC3)n2CC(N)=O)n1 (stereo unspecified) gave an INHIBITION of 35.26%. Clc1cnccc1NCc1cccc(COC2CCOCC2)c1 gave an INHIBITION of 68.73%. With Cc1ccc(C(C)N(C)Cc2nc3c(cnn3C)c(=O)[nH]2)cc1 (stereo unspecified) the INHIBITION was 28.65%. Compound N#Cc1ccc(OC2CCN(CC(=O)NCC3CCCO3)CC2)cc1 (stereo unspecified) has an INHIBITION of -27.4%. Cn1ncc2c1C(COCC1CC1)CN(C(=O)Cc1ccsc1)C2 (stereo unspecified) showed an INHIBITION of 22.16%. For Cc1ccc(CNCC2CCCn3ccnc32)s1 (stereo unspecified), the INHIBITION was 14.82%. Compound CCn1nc(C)c2c1cnn2CCNS(C)(=O)=O has an INHIBITION of 15.46%. O=C(Nc1nncs1)C1CSCN1C(=O)C1CCCC1 (stereo unspecified) gave an INHIBITION of -67.78%. CCc1nccn1C1CCCN(C(=O)c2ccc3c(c2)OCCO3)C1 (stereo unspecified) gave an INHIBITION of -14.17%. CCOC(=O)C1CCN(Cc2csc(-c3ccc(C)o3)n2)CC1 showed an INHIBITION of -0.76%. For COc1ccccc1OCCCc1cncc(C(N)=O)c1, the INHIBITION was -69.92%. With O=C(CSc1nnc(N2CCNCC2)s1)Nc1ccccc1 the INHIBITION was 48.59%. Compound Cc1cc(NCc2ccccc2CN2CCCCC2)n2ncnc2n1 has an INHIBITION of -1.87%. Compound CC(C)(C)C(=O)NCCC(=O)NC(C)(C)c1ccc2c(c1)OCCO2 has an INHIBITION of -93.39%. With CCn1nc(C)c2nc(C(C)C)nc(NCCCn3cccn3)c21 the INHIBITION was -25.67%. In the case of c1cncc(CN2CCCn3nnc(COCC4CC4)c3C2)c1, the INHIBITION is reported as 34.37%. In the case of CCN(Cc1ccc2c(c1)OCO2)S(=O)(=O)N(C)C(C)C, the INHIBITION is reported as 41.99%. Compound COc1cccc(C2CCN(c3ccc4cc[nH]c4n3)C2)c1OC (stereo unspecified) has an INHIBITION of 87.17%. Compound COc1ccc(CC(=O)N2CCC(c3nnc4n3CCC4)CC2)cc1F has an INHIBITION of -25.23%. Cc1cc(C(=O)N2CCCC(n3ccnc3C)C2)c(C)s1 (stereo unspecified) showed an INHIBITION of -0.55%. Work on CN(c1ccc(C(N)=O)nn1)C1CCC1 yielded an INHIBITION of -35.26%. With CCOc1nnc(CN2CCCC(c3nc4ccccc4[nH]3)C2)s1 (stereo unspecified) the INHIBITION was 53.63%. In the case of COCCN1CCN(Cc2csc(-c3cnn(C)c3)n2)CC1, the INHIBITION is reported as -20.82%. For Cc1cccc(N2CCCC3(C2)CN(S(C)(=O)=O)CCO3)c1 (stereo unspecified), the INHIBITION was -51.66%. In the case of Cc1cccc(C(C(=O)N(C)CCc2cn[nH]c2)N(C)C)c1 (stereo unspecified), the INHIBITION is reported as 67.28%. Compound Cc1nc(CN2CCC(N3CCN(C)C3=O)CC2)no1 has an INHIBITION of 40.17%. CCC(O)CNC(=O)c1cc(COc2ccc(OC)cc2Cl)[nH]n1 (stereo unspecified) showed an INHIBITION of 52.98%. CN(Cc1ccco1)[C@@H]1CN(Cc2ccc(F)cc2)C[C@@H]2CCCO[C@@H]21 showed an INHIBITION of 29.73%. With Cn1ccnc1C(=O)N1CCOC(Cc2ccccc2Cl)C1 (stereo unspecified) the INHIBITION was 61.99%. O=C(O)c1nnn(Cc2cccc(C(F)(F)F)c2)c1-c1cccnc1 showed an INHIBITION of 39.9%. Compound COCCO[C@@H]1CCN(C(=O)c2ccc[nH]2)[C@H]1Cc1cnn(C)c1 has an INHIBITION of 66.69%. O=C(NCCC1COc2ccccc2O1)c1ccc(N2CC(O)C2)nc1 (stereo unspecified) showed an INHIBITION of 13.19%. For COc1ccc(-n2ncc(C(C)NC3CCSCC3)c2C)cc1 (stereo unspecified), the INHIBITION was -62.99%. Work on COc1cc(C2CC(=O)Nc3c2nc2n3CCCC2)ccc1O (stereo unspecified) yielded an INHIBITION of 0.1%. Compound COc1ccc(CCCN(C)C(=O)c2cc(Cl)c[nH]2)cc1OC has an INHIBITION of 32.31%. With Cc1cccc(S(=O)(=O)N2C[C@@H]3C[C@@H](c4nc(C)no4)O[C@@H]3C2)c1 the INHIBITION was 0.8%. With CCN(C(=O)Nc1nccs1)C(C)c1cccc(O)c1 (stereo unspecified) the INHIBITION was -81.27%. CCc1cnc(CN(C)C2CCN(Cc3nnc(C4CC4)n3C)C2)o1 (stereo unspecified) showed an INHIBITION of -11.16%. COc1ccc(CNCC2CCN(CC(C)O)CC2)c2ccccc12 (stereo unspecified) showed an INHIBITION of 7.54%. In the case of CN(CC(=O)N1CCC(Oc2ccc(C(F)(F)F)cn2)CC1)S(C)(=O)=O, the INHIBITION is reported as 17.26%. CCN1C[C@@H]2C[C@H](C(=O)Nc3ccccc3)[C@H](C1)O2 showed an INHIBITION of 37.65%. For COc1cc(NCCNC(=O)c2cc[nH]c2C)cc(OC)c1, the INHIBITION was 12.43%. Cc1cnn(CC2CN(Cc3nc4ccccc4s3)CCO2)c1 (stereo unspecified) gave an INHIBITION of 53.98%. In the case of Cc1nccc([C@@H]2C[C@@H]3CCN(S(=O)(=O)N(C)C)C[C@H]3O2)n1, the INHIBITION is reported as 54.16%. In the case of CN(C)C(=O)c1c[nH]nc1C1CCN(S(=O)(=O)c2cccc(Cl)c2)CC1, the INHIBITION is reported as 13.02%. For Cc1ccc(C(=O)NC2CCCCNC2=O)c(=O)[nH]1 (stereo unspecified), the INHIBITION was -4.09%. In the case of CCOc1cc(CN(C)CCC#N)ccc1OC(F)F, the INHIBITION is reported as 14.17%. CCCc1cc(NCCN2CCNC2=O)n2nccc2n1 gave an INHIBITION of 68.39%. With Cc1nnc(SCCCNc2cc(C3CC3)ncn2)s1 the INHIBITION was 60.35%. For CCn1nc(C)c(CNC(=O)c2cn(CC3CCCO3)nn2)c1C (stereo unspecified), the INHIBITION was -32.59%. With Cc1cc(CNc2ccnn2C)ccc1-n1cncn1 the INHIBITION was 14.93%. Cc1nnsc1CN1C[C@@H]2CC[C@H]1CN(Cc1ccccn1)C2 gave an INHIBITION of -17.17%. Work on CCNC(=O)N(C)C(c1cccnc1)C(C)C (stereo unspecified) yielded an INHIBITION of 42.2%. CC(C)NC(=O)N1CCC2(CC1)[C@@H]1CN(C(=O)N(C)C)C[C@@H]1C(=O)N2C showed an INHIBITION of 24.36%. With CN(C)C(=O)N1CCn2c(Cn3cccn3)cnc2C1 the INHIBITION was 25.4%. For Cc1oncc1C(=O)N1CC[C@H]2C[C@H](c3ccncn3)O[C@@H]2C1, the INHIBITION was 52.34%. Compound O=C1CN(C(=O)c2cccc(OCc3cscn3)c2)CCN1 has an INHIBITION of -7.02%. Compound CC(C)c1cc(C(=O)NCCN2CCCS2(=O)=O)n[nH]1 has an INHIBITION of -61.61%. CCCc1cnc(C)nc1N1CCC(Cc2cccc(C(N)=O)c2)C1 (stereo unspecified) was tested, and the INHIBITION was -9.75%. COCc1nn(CC2CC2)c2c1CN(Cc1cccs1)CC2 was tested, and the INHIBITION was 51.26%. Compound c1sc(C2CCCCC2)nc1CN1CCn2c(nnc2C2CC2)C1 has an INHIBITION of 28.65%. For O=C(c1ccc2c(c1)OCCO2)N1CCCC(n2ccnc2)C1 (stereo unspecified), the INHIBITION was 78.98%. CC(C(=O)NCCOc1ccccc1)n1cncn1 (stereo unspecified) was tested, and the INHIBITION was 26.76%. CSc1cc2c(cc1NC(=O)N(C)Cc1ccncc1)OCCO2 gave an INHIBITION of -10.36%. CCn1cc(NC(=O)NCC(C)N(C)C)cn1 (stereo unspecified) gave an INHIBITION of -3.58%. Cc1nc(N2CCN(C(=O)c3ccncc3)CC2)c2c(n1)c(C)nn2C showed an INHIBITION of 4.87%. Cc1cc(N2CCC(O)(CN(C)C(=O)CCN)C2)c2cnccc2n1 (stereo unspecified) was tested, and the INHIBITION was -17.65%. Compound O=C1C(NS(=O)(=O)c2cc(F)cc(F)c2)CCN1Cc1ccccc1 (stereo unspecified) has an INHIBITION of 23.92%. COc1ncccc1NC(=O)N1CCC(c2ccc(O)cc2)CC1 was tested, and the INHIBITION was -14.28%. For Cc1ccc(OCC(O)COC2CCOCC2)c(Cl)c1 (stereo unspecified), the INHIBITION was -2.35%. Cc1cc2c(o1)CC(C)(C)CC2NC(=O)CNC(=O)C1CC1 (stereo unspecified) gave an INHIBITION of -22.24%. With CCc1ncc2c(n1)CN(C(C)C(=O)N1CCOCC1)CC2 (stereo unspecified) the INHIBITION was 1.42%. With CC(C)COC(C)C(=O)NCCNC(=O)C(C)C (stereo unspecified) the INHIBITION was 31.96%. With N#Cc1ncn(CCC(=O)Nc2cccc(Cl)c2)n1 the INHIBITION was 7.13%. With CC(C)(C)c1n[nH]cc1CNC1CCC(OCC(F)(F)F)CC1 (stereo unspecified) the INHIBITION was -8.63%. O=C([C@H]1CN(Cc2ccccc2F)C[C@H]2OCC[C@@H]12)N1CCCO1 showed an INHIBITION of 13.61%. Cc1cnc(CN2CCN(c3ccc4nncn4n3)C(C)C2)cn1 (stereo unspecified) gave an INHIBITION of 6.12%. Work on CN(Cc1cnc(N)nc1)C(=O)c1coc(COc2ccccc2)n1 yielded an INHIBITION of -31.73%. Work on CC(C)N1CCc2c(c(COc3cccnc3)nn2CC2CC2)C1 yielded an INHIBITION of -0.59%. With c1cn(-c2ccc(CN3CCOC(Cn4cncn4)C3)cc2)cn1 (stereo unspecified) the INHIBITION was 40.88%. Compound CCOc1ccc(SCCNS(=O)(=O)CC)cc1 has an INHIBITION of 20.15%. In the case of CN(Cc1cccc(F)c1)C(=O)CN1CCCC1CCc1ccccc1 (stereo unspecified), the INHIBITION is reported as 80.56%. Cc1ccsc1C(O)CNS(=O)(=O)Cc1ccc(F)cc1 (stereo unspecified) gave an INHIBITION of -10.98%. In the case of CN(C)c1ccc(CCCNC(=O)NCC(O)c2ccsc2)cc1 (stereo unspecified), the INHIBITION is reported as 34.55%. With O=C1CCSCC(C(=O)N2CCCCC2)N1 (stereo unspecified) the INHIBITION was 39.58%. CCc1nc(CN2CCOC(Cn3nc(C)cc3C)C2)no1 (stereo unspecified) gave an INHIBITION of -7.73%. Compound CN(C)CC(=O)NC1CC(C)(C)Cc2nc(C(C)(C)C)ncc21 (stereo unspecified) has an INHIBITION of 68.39%. Compound Cc1nc2c(c(=O)[nH]1)CN(C(=O)CCC1CCCN(C)C1)C2 (stereo unspecified) has an INHIBITION of 19.48%. In the case of N#Cc1c(N)nc2c(c1-c1c[nH]nc1C1CCCCC1)COCC2, the INHIBITION is reported as -64.94%. Work on COCCc1noc(CN(C)c2cc(C)ncn2)n1 yielded an INHIBITION of 41.63%.
